Values without a mark were called inactive. The source made the active and inactive calls. Calls come from the whole dose curve; as a rule, active = well fitted cell-killing curve with a large enough effect; inconclusive = small, poorly fitted or top-dose-only effect; inactive = flat fitted curve, though single readings scatter.
Assay: Cell Viability - LYMP1-002 - Assay at 24 hr (AID 993)
Conditions: LYMP1-002 lymphoblastoid cells viability; series mostly up to 92.2 µM; activity change, negative = cytotoxicity: at the top concentration
Method in brief: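 qHTS, LYMP1-002 lymphoblastoid, 24 h cpd, 37 C, CellTiter-Glo ATP luminescence; AC50 via Hill eq.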
% is set by controls: 0 for no effect and ±100 for the full control effect; potency is the fitted concentration of half-maximal effect.

| SMILES | activity change, negative = cytotoxicity | Potency |
| --- | --- | --- |
| O=C(O)C(Br)Br | 0.163% |  |
| Cc1ccc(OP(=O)(Oc2ccc(C)cc2)Oc2ccc(C)cc2)cc1 | -5.75% |  |
| Oc1c(Cl)c(Cl)cc(Cl)c1Cl | 1.66% |  |
| Nc1ccc(Cc2ccc(N)c(Cl)c2)cc1Cl | -1.75% |  |
| CN(C)c1ccc(N(C)C)cc1 | -12.5% |  |
| Brc1ccc(Oc2ccc(Br)cc2Br)c(Br)c1 | 8.54% |  |
| O=[N+]([O-])c1c(Cl)c(Cl)c(Cl)c(Cl)c1Cl | -6.25% |  |
| CN1CSC(=S)N(C)C1 |  | 39.8 µM (active) |
| ClCC(Cl)Cl | -15.8% |  |
| C=CC(=O)OCCO | -1.7% |  |
| CC(C)Br | -0.226% |  |
| O=[N+]([O-])c1ccc(O)c([N+](=O)[O-])c1 | 0.569% |  |
| CC(C)[N+](=O)[O-] | 1.62% |  |
| CCCC[N+](=O)[O-] | 7.68% |  |
| Cc1cc(-c2cc(C)c(N)c(C)c2)cc(C)c1N | -1.97% |  |
| Nc1cc(Cl)ccc1O | -12.4% |  |
| CCN(N=O)C(N)=O | -3.32% |  |
| N#CC(Cl)(Cl)Cl | 3.11% |  |
| CCCCC(CC)COC(=O)c1ccc(C(=O)OCC(CC)CCCC)c(C(=O)OCC(CC)CCCC)c1 (stereo not drawn) | 5.75% |  |
| O=C(O)C(Br)CBr (stereo not drawn) | -8.2% |  |
| Nc1c(Br)cc([N+](=O)[O-])cc1[N+](=O)[O-] | -10.7% |  |
| O=[N+]([O-])c1ccccc1CCl | -3.35% |  |
| Cc1cc(C)cc(OP(=O)(Oc2cc(C)cc(C)c2)Oc2cc(C)cc(C)c2)c1 | -4.53% |  |
| N#CC(Br)Br | 1.16% |  |
| O=C(O)C(Cl)Br (stereo not drawn) | 1.89% |  |
| COP(=S)(OC)SCn1nnc2ccccc2c1=O | 3.21% |  |
| Nc1ccc([N+](=O)[O-])cc1N | -6.86% |  |
| O=C(O)c1cccc(Cl)c1 | -0.399% |  |

— PubChem BioAssay (NCATS)
